Reference: PubChem BioAssay (EPA / NIEHS)
Activity calls are given as the source filed them. How the source made its calls: active means hit-call score of the fitted dose curve at least 0.9, where 1 is the maximum; inactive means score below 0.9.

Columns and labels:
[1] = ATG_CRE_CIS: Attagene CIS-FACTORIAL HepG2 Assay for human cAMP Responsive Element (CRE) binding protein 3 (AID 2282926); conditions: HepG2 CRE cis-reporter, Attagene multiplexed mRNA; actives raise or lower the signal
How it was run: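 Transfected HepG2 were treated for 24 hours, then RNA was extracted and reporter cDNA amplified with sequence-specific primers. Labelled fragments were separated by capillary electrophoresis, and the CRE signal was fitted bidirectionally with DMSO as baseline.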

[2] = biological target: CCAAT/enhancer-binding protein beta (Homo sapiens) (UniProt P17676); assay: ATG_C_EBP_CIS: Attagene CIS-FACTORIAL HepG2 Assay for human CCAAT/Enhancer Binding Protein (C/EBP) beta (AID 2282927); conditions: HepG2 Attagene cis-factorial transcription factor reporter; actives raise or lower the signal
How it was run: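 Following a 24 h incubation with test chemical, transfected HepG2 cells yielded RNA whose reporter transcripts were quantified by RT-PCR and fluorescent capillary electrophoresis, with DMSO serving as baseline for bidirectional fitting.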

[3] = ATG_CMV_CIS: Attagene CIS-FACTORIAL HepG2 Assay for human CMV (Internal Marker) (AID 2282928); conditions: HepG2 CMV promoter reporter, transcription factor profiling; actives raise or lower the signal;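 further: endpoint acts as a background internal control marker rather than a target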
How it was run: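 Cell system: HepG2, transiently transfected multiple reporter units under cis promoters. Exposure: 24 h. Detection: RT-PCR, FAM labeling, HpaI digestion, capillary electrophoresis. Analysis: bidirectional, DMSO baseline.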

[4] = ATG_DR4_LXR_CIS: Attagene CIS-FACTORIAL HepG2 Assay for human Liver X Receptor (LXR), DR4 submotif (AID 2282929); conditions: HepG2 Attagene DR4 cis-reporter, mRNA transcription; actives raise or lower the signal
How it was run: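 Fluorescence intensity of labelled reporter cDNA fragments, separated by capillary electrophoresis, gives the signal. HepG2 cells bearing cis-regulated reporter constructs were treated 24 h; activity fitted bidirectionally relative to DMSO negative control.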

[5] = biological target: Aryl hydrocarbon receptor (Homo sapiens) (UniProt P35869); assay: ATG_Ahr_CIS: Attagene CIS-FACTORIAL HepG2 Assay for human Aryl Hydrocarbon Receptor (Ahr) (AID 2282930); conditions: HepG2 AhR cis-factorial reporter transcription; actives raise or lower the signal
How it was run: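 Values derive from bidirectional fitting against DMSO negative control. Underlying signal: cis-element reporter mRNA in transiently transfected HepG2, harvested 24 h post-dose and measured by RT-PCR plus capillary electrophoresis.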

[6] = ATG_AP_1_CIS: Attagene CIS-FACTORIAL HepG2 Assay for human Activator Protein 1 (AP-1) (AID 2282931); conditions: HepG2 Attagene cis-factorial AP-1 reporter mRNA; actives raise or lower the signal
How it was run: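 Multiplexed HepG2 reporter assay, 24 h dosing. mRNA induction detected by RT-PCR plus capillary electrophoresis. Activity fitted in both directions against DMSO.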

[7] = ATG_AP_2_CIS: Attagene CIS-FACTORIAL HepG2 Assay for human Activator Protein 2 (AP-2) (AID 2282932); conditions: HepG2 AP-2 cis-reporter, Attagene transcription factor profiling; actives raise or lower the signal
How it was run: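 Bidirectional curve fitting against DMSO was applied to reporter mRNA signals from HepG2 cells 24 h after dosing. Cis-promoter reporter units, transiently transfected, were read by RT-PCR plus capillary electrophoresis.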

[8] = ATG_BRE_CIS: Attagene CIS-FACTORIAL HepG2 Assay for human Bone Morphogenetic Protein (BMP) Response Element (BRE) (AID 2282933); conditions: HepG2 BMP response element reporter, Attagene transcription factor profiling; actives raise or lower the signal
How it was run: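 Multiplexed cis-reporter assay, HepG2, 24 h exposure. mRNA from reporter units quantified via RT-PCR/CE; DMSO baseline; bidirectional curve fit.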

[9] = biological target: Transcription factor E2F1 (Homo sapiens) (UniProt Q01094); assay: ATG_E2F_CIS: Attagene CIS-FACTORIAL HepG2 Assay for human E2F Transcription Factor 1 (AID 2282935); conditions: HepG2 Attagene cis-reporter, E2F reporter RNA transcripts; actives raise or lower the signal
How it was run: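 Multiplexed cis-reporter assay: HepG2, transient transfection, 24 h dosing, mRNA quantitation by labeled RT-PCR and CE.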

[10] = ATG_E_Box_CIS: Attagene CIS-FACTORIAL HepG2 Assay for human Enhancer Box (E-box) (AID 2282936); conditions: HepG2 E-box cis-reporter transcription, actives raise or lower the signal
How it was run: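 Multiplexed CIS reporter system in transiently transfected HepG2 cells measures native transcription factor activity. Reporter RNA after 24 h exposure is profiled by RT-PCR-capillary electrophoresis.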

[11] = ATG_M_61_CIS: Attagene CIS-FACTORIAL HepG2 Assay for M61 Transcription Factor (Internal Marker) (AID 2282937); conditions: HepG2 Attagene CIS-FACTORIAL M61 internal marker reporter; actives raise or lower the signal
How it was run: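 Endogenous transcription factor activity in HepG2 is read through transiently transfected cis-element reporter units. After 24 h dosing, RNA undergoes reverse transcription, PCR and primer extension with 6-FAM before capillary electrophoresis; DMSO-referenced bidirectional fit.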

[12] = ATG_EGR_CIS: Attagene CIS-FACTORIAL HepG2 Assay for human Early Growth Response 1 (EGR1) (AID 2282938); conditions: HepG2 Attagene CIS-FACTORIAL EGR reporter mRNA; actives raise or lower the signal
How it was run: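 Activity is taken as induction or loss of reporter mRNA versus DMSO, fitted bidirectionally. Transcripts from cis-regulated reporter units in transiently transfected HepG2 were measured after 24 h by RT-PCR with capillary electrophoresis.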

[13] = ATG_M_19_CIS: Attagene CIS-FACTORIAL HepG2 Assay for M19 Transcription Factor (Internal Marker) (AID 2282939); conditions: HepG2 Attagene CIS-FACTORIAL M19 internal marker reporter; actives raise or lower the signal
How it was run: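 Signals come from fluorescence of labelled reporter-specific PCR fragments resolved by capillary electrophoresis, following 24 h treatment of HepG2 cells transfected with cis-promoter reporter units; activity was fitted in both directions relative to DMSO.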

[14] = ATG_ERE_CIS: Attagene CIS-FACTORIAL HepG2 Assay for Estrogen Response Element (ERE) (AID 2282940); conditions: HepG2 ERE cis-reporter, Attagene RNA transcript; actives raise or lower the signal
How it was run: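 Fluorescence of capillary-separated, FAM-labelled reporter cDNA fragments indicates reporter mRNA levels in HepG2 cells exposed to chemicals for 24 h. Transient transfection with cis-regulated units; data fitted in both directions against DMSO.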

[15] = ATG_Ets_CIS: Attagene CIS-FACTORIAL HepG2 Assay for human Erythroblast Transformation Specific (ETS) (AID 2282941); conditions: HepG2 ETS cis-reporter transcription, actives raise or lower the signal
How it was run: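 After transient cis-reporter transfection, HepG2 cells receive test chemical for 24 h. Reporter mRNA levels, measured by RT-PCR and capillary electrophoresis fluorescence, are analysed bidirectionally relative to the DMSO baseline.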

[16] = biological target: Hepatocyte nuclear factor 3-beta (Homo sapiens) (UniProt Q9Y261); assay: ATG_FoxA2_CIS: Attagene CIS-FACTORIAL HepG2 Assay for human Forkhead box A2 (FOXA2) (AID 2282942); conditions: HepG2 cis-reporter transcription factor activity, 24 h; actives raise or lower the signal
How it was run: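 Reporter transcript induction is measured by fluorescence after capillary electrophoresis of RT-PCR products from HepG2 cells exposed 24 h. Cis-regulated reporter units report endogenous factor activity; curves fitted both directions against DMSO.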

[17] = ATG_FoxO_CIS: Attagene CIS-FACTORIAL HepG2 Assay for human Forkhead box O (FoxO) (AID 2282943); conditions: HepG2 Attagene cis-reporter, FoxO element, mRNA; actives raise or lower the signal
How it was run: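 Values reflect reporter mRNA induction or loss in HepG2 cells 24 h post-dosing, fitted bidirectionally with DMSO as negative control and baseline. Detection used RT-PCR and fluorescence capillary electrophoresis.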

[18] = ATG_GATA_CIS: Attagene CIS-FACTORIAL HepG2 Assay for human GATA Binding Protein (AID 2282944); conditions: HepG2 GATA cis-element reporter, Attagene multiplex mRNA; actives raise or lower the signal
How it was run: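 After transfecting HepG2 cells with multiple cis-regulated reporter units, chemicals are dosed for 24 h; isolated RNA undergoes RT-PCR and fluorescent labeling before capillary electrophoresis, with activity expressed against DMSO.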

[19] = ATG_GLI_CIS: Attagene CIS-FACTORIAL HepG2 Assay for human Zinc Finger Protein GLI1 (AID 2282945); conditions: HepG2, Attagene cis-factorial reporter mRNA, GLI element; actives raise or lower the signal
How it was run: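 HepG2 cells transiently transfected with cis-promoter multiplexed reporter units report endogenous transcription factor activity. After 24 h chemical exposure, reporter mRNA was quantified by RT-PCR, 6-FAM labelling, HpaI digestion and capillary electrophoresis, with bidirectional fitting against DMSO.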

Measured: AC50

Sequence of Aryl hydrocarbon receptor (Homo sapiens) (P35869 whole entry, looked up): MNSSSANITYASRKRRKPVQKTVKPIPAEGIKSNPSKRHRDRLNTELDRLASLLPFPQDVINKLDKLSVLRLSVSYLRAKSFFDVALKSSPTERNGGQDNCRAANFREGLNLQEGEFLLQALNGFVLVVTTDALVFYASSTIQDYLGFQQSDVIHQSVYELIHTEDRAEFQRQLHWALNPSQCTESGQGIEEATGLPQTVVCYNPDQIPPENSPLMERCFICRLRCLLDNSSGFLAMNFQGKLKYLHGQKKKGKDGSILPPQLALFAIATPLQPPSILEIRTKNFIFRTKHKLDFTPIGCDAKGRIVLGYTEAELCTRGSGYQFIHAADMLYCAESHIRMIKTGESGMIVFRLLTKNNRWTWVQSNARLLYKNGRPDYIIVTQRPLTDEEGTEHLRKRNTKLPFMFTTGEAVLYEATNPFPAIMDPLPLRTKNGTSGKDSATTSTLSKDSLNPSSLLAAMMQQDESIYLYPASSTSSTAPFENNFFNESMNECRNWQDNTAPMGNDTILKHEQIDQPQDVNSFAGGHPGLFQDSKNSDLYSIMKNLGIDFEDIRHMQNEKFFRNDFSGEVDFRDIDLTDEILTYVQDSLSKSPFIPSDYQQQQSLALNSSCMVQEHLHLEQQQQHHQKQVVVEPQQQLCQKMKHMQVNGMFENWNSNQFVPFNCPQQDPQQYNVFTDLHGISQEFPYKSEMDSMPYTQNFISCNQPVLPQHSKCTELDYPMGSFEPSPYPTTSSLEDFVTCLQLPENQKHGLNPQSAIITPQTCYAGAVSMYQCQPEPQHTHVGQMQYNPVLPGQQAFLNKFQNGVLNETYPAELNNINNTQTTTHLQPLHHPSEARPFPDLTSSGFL
Sequence of Hepatocyte nuclear factor 3-beta (Homo sapiens) (Q9Y261 whole entry, looked up): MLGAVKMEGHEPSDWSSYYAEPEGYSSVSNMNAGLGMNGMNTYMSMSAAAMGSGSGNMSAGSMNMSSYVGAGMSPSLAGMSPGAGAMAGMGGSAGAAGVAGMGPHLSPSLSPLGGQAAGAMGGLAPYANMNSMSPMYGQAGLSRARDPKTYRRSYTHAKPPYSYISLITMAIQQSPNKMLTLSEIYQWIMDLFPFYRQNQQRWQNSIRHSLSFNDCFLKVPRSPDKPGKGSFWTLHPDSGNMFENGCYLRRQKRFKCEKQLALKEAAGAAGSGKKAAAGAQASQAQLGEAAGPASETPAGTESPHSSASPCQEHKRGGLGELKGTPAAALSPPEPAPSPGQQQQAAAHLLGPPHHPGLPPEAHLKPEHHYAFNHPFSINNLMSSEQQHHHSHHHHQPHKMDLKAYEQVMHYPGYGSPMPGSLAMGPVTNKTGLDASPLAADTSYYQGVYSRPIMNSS
Sequence of CCAAT/enhancer-binding protein beta (Homo sapiens) (P17676 whole entry, looked up): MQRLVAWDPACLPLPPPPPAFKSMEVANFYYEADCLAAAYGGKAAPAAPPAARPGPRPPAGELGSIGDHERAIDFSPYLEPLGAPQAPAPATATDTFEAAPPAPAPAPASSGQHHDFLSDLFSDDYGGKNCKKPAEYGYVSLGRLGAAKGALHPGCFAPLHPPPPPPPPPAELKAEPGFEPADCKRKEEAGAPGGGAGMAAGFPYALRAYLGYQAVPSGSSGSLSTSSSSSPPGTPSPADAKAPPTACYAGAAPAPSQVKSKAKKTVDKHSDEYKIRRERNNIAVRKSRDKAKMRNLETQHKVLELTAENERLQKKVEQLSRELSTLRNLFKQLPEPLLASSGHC
Sequence of Transcription factor E2F1 (Homo sapiens) (Q01094 whole entry, looked up): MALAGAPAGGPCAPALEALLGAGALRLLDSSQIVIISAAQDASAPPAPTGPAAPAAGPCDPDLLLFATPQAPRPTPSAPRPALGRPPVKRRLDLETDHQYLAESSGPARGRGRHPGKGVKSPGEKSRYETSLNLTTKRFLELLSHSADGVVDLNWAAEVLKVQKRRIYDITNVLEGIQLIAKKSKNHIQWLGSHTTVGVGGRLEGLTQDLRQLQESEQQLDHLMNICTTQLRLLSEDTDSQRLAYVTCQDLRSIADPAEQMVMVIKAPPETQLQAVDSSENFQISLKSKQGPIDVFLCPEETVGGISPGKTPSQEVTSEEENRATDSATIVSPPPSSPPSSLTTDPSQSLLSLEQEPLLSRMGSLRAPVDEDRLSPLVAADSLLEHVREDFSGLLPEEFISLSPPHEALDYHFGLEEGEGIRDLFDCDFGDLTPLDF

c1ccc(CCCc2ccccn2)cc1
active: [9] 72.7 µM
inactive: all other assays above

CCCCCCCCCOC(C)=O
not listed: [16]
inactive: all other assays above

O=S(=O)(O)c1ccc(O)c2ncccc12
active: [5] 37.5 µM
inactive: all other assays above

CCn1c2ccccc2c2cc(N)ccc21
active: [3] 31.7 µM | [5] 5.05 µM | [8] 100 µM
not listed: [18]
inactive: all other assays above

C=C(C)[C@@H]1CCC2=CC(=O)C[C@@H](C)[C@]2(C)C1
active: [4] 177 µM | [6] 53.4 µM | [8] 116 µM
inactive: all other assays above

O=C1c2ccccc2C(=O)N1SC1CCCCC1
active: [4] 170 µM | [5] 26.9 µM | [6] 84.5 µM | [7] 129 µM | [8] 75.1 µM | [12] 65.6 µM | [13] 186 µM | [14] 66.4 µM | [15] 159 µM | [17] 172 µM | [18] 144 µM
inactive: [1] | [2] | [3] | [9] | [10] | [11] | [16] | [19]

NCCOCCO
inactive: all assays above
